This is an account of results in PubChem BioAssay (NCATS).

Records with an inconclusive call do not appear. Values without a mark were called inactive. Active and inactive are the calls of the source. Calls come from the whole dose curve; as a rule, active = well fitted cell-killing curve with a large enough effect; inconclusive = small, poorly fitted or top-dose-only effect, or effect the other way; inactive = no such curve, though single readings can be large or run the other way.

Assay [1] can be described thus: Viability qHTS for spleen associated tyrosine kinase inhibitor (SYKi) naive MV4-11 cells (AID 1963823). Note: nearly all actives have a fitted effect of over 40% in size. The gist of the method: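 CellTiter-Glo luminescence, 10 min room-temperature incubation, gave viability. Cells: naive MV4-11 (500/well), treated 72 hr at 37 C, 5% CO2.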
The nature of assay [2]: Viability qHTS for spleen associated tyrosine kinase inhibitor (SYKi) drug resistant MV4-11 cells (AID 1963824). Note: nearly all actives have a fitted effect of over 35% in size. The method, boiled down: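 CellTiter-Glo luminescence, read 10 min after reagent addition, reports viability after a 72 hr compound exposure. Cells are an MV4-11 line made resistant to SYK inhibition, seeded at 500 per well onto compound-containing plates.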
On the technique in general: qHTS replaces the single test concentration by a dilution series.
Potency is the fitted concentration of half-maximal effect.

For the compound `C=C1CC[C@@H]2[C@@](C)(CO[C@@H]3O[C@H](CO)C(O)[C@H](O)C3O)[C@H](O)CC[C@@]2(C)[C@@H]1CC/C(C)=C/CO` (some centres undefined), in assay [1], the viability (% of control) was 93.2% [at 9.25 µM]. Also, in assay [2], the viability, % of control was 101% [at 9.25 µM].
On to `O=C(Cc1ccccc1)OC[C@H]1O[C@H](O[C@H]2O[C@H](CO)[C@@H](O)[C@H](O)[C@H]2O)[C@H](O)[C@@H](O)[C@@H]1O`, for which the Potency result in assay [1] and in assay [2] was “inactive” throughout.
In the case of `Nc1nc(NC2CC2)cc(-c2cccc(Cl)c2Cl)n1`, the Potency is 10.3 µM (active) in assay [1] and 7.31 µM (active) in assay [2].
`CC/C=C\C(O)C(O)C1=C(C)C(=O)C2(O1)C(=O)NC(OC)(C(=O)c1ccccc1)C2O` (centres undefined): the Potency entry in assay [1] and in assay [2] was “inactive” each time.
Consider `Cc1onc(C(=O)N2CCN(C(c3ccc(Cl)cc3)c3ccc(Cl)cc3)CC2)c1[N+](=O)[O-]`, for which the Potency was 4.11 µM (active) in assay [1] and 4.61 µM (active) in assay [2].
On the same counts, the results for `COc1cc2c(cc1OC)/C(=C/c1ccc(O)cc1)C(=O)N2` are 8.2 µM (active) and 18.4 µM (active).
On to `CC(=O)N[C@H]1[C@H](O[C@H]2CC[C@@]3(C)C(CC[C@]4(C)C3CC=C3C5CC(C)(C)CC[C@]5(C(=O)O)[C@H](O[C@@H]5O[C@H](CO)[C@@H](O)[C@H](O)[C@H]5O)C[C@]34C)C2(C)C)O[C@H](CO[C@@H]2OC[C@H](O)[C@H](O)[C@H]2O[C@@H]2OC[C@@H](O)[C@H](O)[C@H]2O)[C@@H](O)[C@@H]1O` (some centres undefined), for which, in assay [1], the viability (% of control) is 57% [at 9.25 µM]. The viability, % of control in assay [2] is 81.4% [at 9.25 µM].
With `C=CCc1ccc(O[C@@H]2O[C@H](CO)[C@@H](O)[C@H](O)[C@H]2O)c(OC)c1`, the Potency entry in assay [1] and in assay [2] was “inactive” each time.
Turning to `COc1cc(/C=C/C(=O)O[C@H]2[C@H](O)[C@@H](CO)O[C@@]2(CO)O[C@H]2O[C@H](CO)[C@@H](O)[C@H](O)[C@H]2O)cc(OC)c1O`, the Potency entry in assay [1] and in assay [2] was “inactive” throughout.
As to `CC1(C)CC[C@]2(C(=O)O[C@@H]3O[C@H](CO[C@@H]4O[C@H](CO)[C@@H](O)[C@H](O)[C@H]4O)[C@@H](O)[C@H](O[C@@H]4O[C@H](CO)[C@@H](O)[C@H](O)[C@H]4O)[C@H]3O)[C@H](O)C[C@]3(C)C(=CCC4[C@@]5(C)CC[C@H](O[C@@H]6OC[C@@H](O)[C@H](O)[C@H]6O)[C@@](C)(C(=O)O)C5CC[C@]43C)[C@@H]2C1` (some centres undefined), the viability (% of control) in assay [1] is 67.4% [at 9.25 µM]. The viability, % of control in assay [2] was 65.4% [at 9.25 µM].
Consider `CO[C@H]1/C=C/C=C/C=C/C[C@H](OC(=O)[C@@H](C)NC(=O)C2CCCCC2)[C@H](C)[C@@H](O)/C(C)=C/CCc2cc(O)cc(c2)NC(=O)C1`, for which the Potency in assay [1] was 0.0968 µM (active); in assay [2], 0.109 µM (active).
On the same counts, the results for `CC(C)Oc1ccc(C(=O)NC(CNC(=O)CN(C)C)Cc2ccc(-c3cn4cccc(C(C)O)c4n3)cc2)cc1Cl` (centres undefined) are 0.13 µM (active) and 0.082 µM (active).
With `CC1=CC(=O)CC2C1(O)CCC(C)C21CC(c2ccoc2)OC1=O` (centres undefined), the Potency entry in assay [1] and in assay [2] was “inactive” each time.
Regarding `CC/C=C\CCO[C@@H]1O[C@H](CO[C@@H]2OC[C@H](O)[C@H](O)[C@H]2O)[C@@H](O)[C@H](O)[C@H]1O`, the Potency entry in assay [1] and in assay [2] was “inactive” in each case.
For `CC(=O)OC(C)C(C)(O)C(=O)O[C@@H]1CC[C@]2(C)CC(=O)C(=C(C)C)C[C@H]2[C@]1(C)OC(C)=O` (some centres undefined), the Potency in assay [1] was 5.63 µM (active). In assay [2], the Potency entry is “inactive”.
On the same counts, the results for `C/C=C1\[C@H](O[C@@H]2O[C@H](CO)[C@@H](O)[C@H](O)[C@H]2O)OC=C(C(=O)OC)[C@H]1CC(=O)OC` are “inactive” and “inactive”.
`CCOC(=O)C1=CCCCC1S(=O)(=O)Nc1ccc(F)cc1Cl` (centres undefined): the Potency is 20.9 µM (active) in assay [1] and 16.6 µM (active) in assay [2].
On the same counts, the results for `C=C1CC2C3(C)C(O)CC(=O)C(C)(C)C3C(OC(C)=O)C(OC(C)=O)C2(C)C2C(=O)OC(C)(C(=O)OC)C(=O)C12C` (centres undefined) are “inactive” and “inactive”.
On the same counts, the results for `C=C1C(=O)O[C@@H]2C[C@@]3(C)C[C@@H](O)C[C@H](C)C3=C[C@H]12` are 5.17 µM (active) and 3.66 µM (active).
`CC1(CO)CCCC2(C)C1C(OC(=O)c1ccccc1)CC1C(=O)OCC12O` (centres undefined): the Potency entry in assay [1] and in assay [2] was “inactive” throughout.
In the case of `C=C[C@@]1(C)CC(=O)C2[C@](C)(O1)[C@@H](OC(C)=O)[C@@H](O)[C@H]1C(C)(C)CCC[C@]21C` (some centres undefined), in assay [1], the viability (% of control) was 97.8% [at 9.25 µM]. Moreover, in assay [2], the viability, % of control was 89.7% [at 9.25 µM].
Turning to `O=C(c1ccc2nccnc2c1)N1CCCCC1`, the Potency entry in assay [1] and in assay [2] was “inactive” throughout.
For the compound `COc1ccc(CCc2nc3cc(-c4c(C)noc4C)ccc3n2CC(C)N2CCOCC2)cc1Cl` (centres undefined), the Potency in assay [1] was 4.11 µM (active); in assay [2], 5.17 µM (active).
On the same counts, the results for `CC1(C)CC[C@]2(C(=O)O)CC[C@]3(C)C(=CCC4[C@@]5(C)C[C@@H](O)[C@H](O)C(C)(C)C5CC[C@]43C)[C@@H]2[C@@H]1O` (some centres undefined) are “inactive” and “inactive”.
`CCN(CC)C(=O)c1ccc(Nc2nc(OCC3CCCCC3)c3[nH]cnc3n2)cc1`: the Potency in assay [1] was 1.03 µM (active); in assay [2], 1.46 µM (active).
`COc1cc([C@@H]2Oc3c(OC)cc(CCCO)cc3[C@@H]2CO[C@@H]2O[C@H](CO)[C@@H](O)[C@H](O)[C@H]2O)ccc1O`: the Potency result in assay [1] and in assay [2] was “inactive” each time.
In the case of `COc1ccc([C@H]2OC[C@H]3O[C@@H](O[C@H]4[C@@H]2NC[C@@H]4O)[C@H](O)[C@H]3O)cc1`, the Potency was 0.64 µM (active) in assay [1] and 0.404 µM (active) in assay [2].
